Test results from the supplement of paper PMC7057948, “A genome-wide approach for identification and characterisation of metabolite-inducible systems” (Nature Communications, 2020).

System: HpdA/P_H16_RS24175 L-tyrosine biosensor (pEH158)
Assay: relative induction of RFP reporter vs primary effector (background-corrected); higher = stronger activation of the biosensor
Details: inducer concentration 5 mM; 6 h; Cupriavidus necator H16; minimal medium + 0.4% gluconate
Experimental: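 C. necator H16 strains, each carrying one of 21 transcription factor/inducible promoter–mRFP biosensor plasmids, were grown in minimal medium in 96-well plates (robotic platform). Each was exposed to 46 structurally or metabolically related compounds at 5 mM at 30 °C. OD-normalised RFP fluorescence was read 6 h later and expressed as relative induction (%) = 100 × (FL compound − FL uninduced)/(FL primary inducer − FL uninduced); mean of n=4.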
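Also: RFP excited at 585 nm with emission read at 620 nm, culture medium blanks subtracted from fluorescence and absorbance prior to normalisation.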

| Structure (SMILES) | relative induction of RFP reporter [%] |
| --- | --- |
| NC(C(=O)O)c1ccccc1 (racemic) [D,L-2-phenylglycine] | 0.0147 |
| O=C(O)CC(=O)C(=O)O [oxaloacetate] | -0.115 |
| O=C(O)c1cccnc1 [nicotinate] | -0.141 |
| O=C(O)CNC(=O)c1ccccc1 [N-benzoylglycine] | -0.186 |
| CC(N)CC(=O)O (stereo not given) [3-aminobutanoate] | -0.135 |
| NCCS(=O)(=O)O [taurine] | -0.19 |
| NCC(N)C(=O)O (stereo not given) [2,3-diaminopropanoate] | 0.123 |
| OC[C@@H](O)[C@@H](O)[C@H](O)[C@H](O)CO [D-mannitol] | -0.117 |
| O=C(O)/C=C\C=C/C(=O)O [cis,cis-muconate] | 0.00769 |
| Cn1cnc2c1c(=O)[nH]c(=O)n2C [theobromine] | 0.0337 |
| N[C@@H](CC(=O)O)C(=O)O [L-aspartate] | -0.107 |
| Oc1ccc(O)cc1 [hydroquinone] | 0.0801 |
| O=C(O)C1CCCC1 [cyclopentane-1-carboxylate] | 0.108 |
| C[C@H](N)C(=O)O [L-alanine] | -0.194 |
| O=c1cc[nH]c(=O)[nH]1 [uracil] | -0.0253 |
| O=C(O)CCC(=O)O [succinate] | -0.126 |
| CCCC(=O)O [butyric acid] | -0.166 |
| CCC(=O)O [propanoate] | -0.0944 |
| C[C@H](O)C(=O)O [L-lactate] | -0.188 |
| Oc1cccc(O)c1 [resorcinol] | -0.0108 |

| Structure (SMILES) | relative induction of RFP reporter [%] |
| --- | --- |
| O=c1[nH]cnc2nc[nH]c12 [hypoxanthine] | -0.0963 |
| NCCc1ccc(O)c(O)c1 [dopamine] | -0.023 |
| O=C(O)C(O)c1ccccc1 (stereo not given) [mandelic acid] | 0.0552 |
| NCC(=O)O [glycine] | -0.0404 |
| O=C(O)c1ccc(O)cc1 [4-hydroxybenzoate] | -0.0931 |
| O=C(O)/C=C/C(=O)O [fumarate] | -0.0945 |
| O=C(O)C1=CCCCC1 [cyclohexene-1-carboxylate] | 0.0248 |
| O=C(O)C1=C[C@@H](O)[C@@H](O)[C@H](O)C1 [shikimate] | 0.167 |
| O=CC(=O)O [glyoxylate] | -0.0503 |
| Cn1c(=O)c2c(ncn2C)n(C)c1=O [caffeine] | 0.103 |
| C[C@@H](O)C(=O)O [D-lactate] | -0.202 |
| Oc1ccccc1O [catechol] | 0.0942 |
| O=S(=O)(O)CCO [isethionate] | -0.112 |
| O=C(O)C(O)C(=O)O [tartronic acid] | -0.0907 |
| O=C(O)c1c(O)cccc1O [2,6-dihydroxybenzoate] | 0.0687 |
| Oc1ccccc1 [phenol] | -0.0814 |
| NCC(O)C(=O)O (stereo not given) [3-amino-2-hydroxypropanoate] | -0.0973 |
| O=C(O)[C@@H](O)[C@@H](O)[C@H](O)[C@@H](O)C(=O)O [glucarate] | -0.0077 |
| O=C(O)C[C@H](O)C(=O)O [L-malate] | -0.0258 |
| CC(=O)CCC(=O)O [levulinic acid] | -0.244 |
